Test [1] can be described thus: Primary fluorescence-based thiol-reactive (MSTI) qHTS assay for identification of artifact compounds. (AID 1845221). Note: nearly all actives have a fitted effect of over 65% in size. Note: potency is the fitted concentration of half-maximal effect. The essentials: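 Thiol-reactive compounds detected by quenching of 4 uM MSTI fluorescence (525/598 nm) after 1 h room-temperature dark incubation in PBS pH 7.4, 2% DMSO. qHTS titration; percent inhibition Hill-fitted against Acetyl-MSTI/MSTI controls.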
(In general: Quantitative high-throughput screening tests each substance at several concentrations.)

In test [2] the test system is Nanoluciferase (engineered Oplophorus gracilirostris luciferase). The test is described as follows: Primary Nanoluciferase (NLuc) qHTS assay for identification of artifact compounds. (AID 1845222). Note: series mostly up to about 54 µM. The essentials: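 Luminescence from secreted NLuc (filtered, 1:55-diluted S16 cell medium) read 5 min after Nano-Glo substrate; compounds preincubated 15 min, RT. Hill fits of inhibition normalized to DMSO and no-enzyme.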

Test [3] is described as follows: Primary redox qHTS assay for identification of artifact compounds. (AID 1845223). In short, it runs like this: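 Redox-cycling detection via DTT (250 uM final) oxidation coupled to Amplex Red (25 uM)/HRP (250 mU/mL) in HBSS. 15 min preincubation plus 30 min after DTT, room temperature. Ex/Em 525/598 nm; 4-parameter Hill fit against DMSO and 10 uM DA3003.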

Each structure is given as a SMILES string. Results filed as inconclusive are left out. The source made the active and inactive calls. Calls come from the whole dose curve; as a rule, active = well fitted curve in the direction sought with a large enough effect; inconclusive = small, poorly fitted or top-dose-only effect, or another doubt; inactive = no such curve, though single readings can be large; an effect the other way counts as inactive or inconclusive.

`N[C@@H](CC(=O)N1CCn2c(nnc2C(F)(F)F)C1)Cc1[nH]nc2c(F)c(F)ccc12`: the Potency result in test [1], in test [2] and in test [3] was “inactive” throughout.
`OCC1OC(Oc2cc(O)c3c(c2)OC(c2ccc(O)cc2)C(O)C3)C(O)C1O` (stereo not drawn): the Potency result in test [1] and in test [3] was “inactive” in each case.
For `Nc1c(Br)cc(Br)cc1CNC1CCC(O)CC1` (stereo not drawn), the Potency entry in test [1] and in test [3] was “inactive” in each case.
Take `CC(O)C(O)/C=C/C=C/C(=O)O[C@@H]1C=C2COC(=O)[C@]2(O)[C@@]2(C)CCCC(C)(C)C12` (stereo partly drawn): the Potency entry in test [1] and in test [3] was “inactive” in each case.
With `CCCCN(CCCC)C(=O)CN1C[C@H](c2ccc3c(c2)OCO3)[C@@H](C(=O)O)[C@@H]1c1ccc(OC)cc1`, the Potency entry in test [1] and in test [3] was “inactive” in each case.
Consider `Nc1ccn([C@@H]2C(F)=C(CO)[C@@H](O)[C@H]2O)c(=O)n1`, for which the Potency result in test [1] and in test [3] was “inactive” throughout.
As to `O=C1NC(=Nc2ccccc2F)S/C1=C\c1ccc(C(=O)O)cc1`, the Potency result in test [1] and in test [3] was “inactive” throughout.
As for `CCC(=O)NS(=O)(=O)c1ccc(-c2c(-c3ccccc3)noc2C)cc1`, the Potency entry in test [1] and in test [3] was “inactive” each time.
On to `COc1cc(/C=C/C(=O)OC(C)(C)C(OC2OC(CO)C(O)C(O)C2O)C(=O)OCc2ccc(OC3OC(CO)C(O)C(O)C3O)cc2)ccc1O` (stereo not drawn), for which the Potency result in test [1] and in test [3] was “inactive” each time.
Turning to `CC(/C=C/C1(O)C2(C)COC1(C)CC(=O)C2)O[C@@H]1O[C@H](CO)[C@@H](O)[C@H](O)[C@H]1O` (stereo partly drawn), in test [1], the Potency is 10.3 µM (active). The Potency entry in test [2] and in test [3] was “inactive” in each case.
Regarding `COC12CC3C(C(C)C1=CC(=O)O2)C(O)C(OC(C)=O)C1C(C)(C)C(OC(C)=O)CCC31C` (stereo not drawn), the Potency result in test [1], in test [2] and in test [3] was “inactive” each time.
Turning to `COc1ccc([C@H]2Cc3cccc(O)c3C(=O)O2)cc1`, the Potency entry in test [1], in test [2] and in test [3] was “inactive” each time.
Take `Nc1nc(CC(=O)Nc2ccc(CCNCC(O)c3ccccc3)cc2)cs1` (stereo not drawn): the Potency result in test [1] and in test [3] was “inactive” throughout.
Turning to `O=C(O)[C@H]1CCCC[C@H]1C(=O)N1CCc2ccccc2[C@H]1CN1C(=O)c2ccccc2C1=O`, the Potency entry in test [1], in test [2] and in test [3] was “inactive” each time.
With `CC(=O)OC1C(O)CC(O[C@@H]2O[C@H](CO)[C@@H](O)[C@H](O)[C@H]2O)C2CCC3C(=O)OC(c4ccoc4)CC3(C)C21` (stereo partly drawn), the Potency entry in test [1] and in test [3] was “inactive” each time.
`Cc1c(CN(C)C(=O)/C=C/c2cnc3c(c2)CCC(=O)N3)oc2ccccc12`: the Potency result in test [1] and in test [3] was “inactive” throughout.
On to `CC(=O)Oc1cc2c(s1)CCN([C@H](C(=O)C1CC1)c1ccccc1F)C2`, for which the Potency result in test [2] and in test [3] was “inactive” in each case.
In the case of `COc1cc(/C=C/CO)ccc1O[C@@H]1O[C@H](CO)[C@@H](O)[C@H](O)[C@H]1O`, the Potency entry in test [2] and in test [3] was “inactive” each time.
Take `C[C@H](NCc1ccc(OCc2ccccc2F)cc1)C(N)=O`: the Potency result in test [2] and in test [3] was “inactive” throughout.
